Assay results taken from PubChem BioAssay (EPA / NIEHS).
Results filed as inconclusive are left out. The source made the active and inactive calls. Rule for the calls: active = hit-call score of the fitted dose curve at least 0.9, where 1 is the maximum; inconclusive = response in the unintended direction; inactive = score below 0.9.

Assay: Tanguay_ZF_120hpf_CFIN_legacy: (Legacy) Oregon State University Tanguay Lab 120 Hour Post-fertilization zebrafish Assay for Caudal Fin Malformation (AID 2283649)
Method: Tanguay_ZF_120hpf_legacy is a whole embryo, multiplexed endpoint assay using zebrafish larvae exposed for 120 hours post fertilization on a 96-well plate.Tanguay_ZF_120hpf_CFIN_legacy is one of one assay component(s) measured or calculated from the Tanguay_ZF_120hpf_legacy assay. It is designed to make measurements of zebrafish development as detected with brightfield microscopy of developing zebrafish embryos.Data from the assay component Tanguay_ZF_120hpf_CFIN_legacy was analyzed into 1 assay endpoints. This assay endpoint, Tanguay_ZF_120hpf_CFIN_legacy, was analyzed in the positive analysis fitting direction relative to DMSO as the negative control and baseline of activity. Using a type of morphology reporter, gain-of-signal activity can be used to understand changes in developmentals as they relate to the whole embryo. To generalize the intended target to other relatable targets, this assay endpoint is annotated to the zebrafish development intended target family, where the subfamily is caudal fin morphogenesis.
Zebrafish husbandry: Tropical 5D wild-type adult zebrafish were housed in at an approximate density of 1000 per 100 gallon tank at the Sinnhuber Aquatic Research Laboratory, Oregon State University, Corvallis, OR. Each tank was kept at standard laboratory conditions of 28C on a 14-h light/10-h dark photoperiod in fish water consisting of reverse osmosis water supplemented with a commercially available salt (Instant Ocean). Spawning funnels were placed into the tanks the night prior, and embryos were collected and staged. To increase bioavailability, the chorion was enzymatically removed using pronase (63.6mg/ml, >/= 3.5U/mg, Sigma-Aldrich: P5147) at 4 hours post fertilization (hpf) using a custom automated dechorionator.Chemical exposures: Six hpf dechorionated embryos were placed 1 embryo per well in a 96-well plate prefilled with 90 ul of EM using automated embryo placement systems (AEPS). Ten microliters of each row of dilution plate 2 was added to 2 exposure plates. The final DMSO concentration used was 0.64% (vol/vol). Thirty-two embryos were also exposed to 5uM trimethyltin chloride (positive control). Plates were sealed to prevent evaporation and foil covered to reduce light exposure and kept in a 28C incubator. Embryos were statically exposed until 120 hpf. At 24 hpf, embryos were assessed for photomotor response using a custom photomotor response analysis tool (PRAT) and for developmental toxicity endpoints (MO24: mortality at 24 hpf, DP: developmental progression, SM: spontaneous movement, and NC: notochord distortion). At 120 hpf, locomotor activity was measured using Viewpoint Zebralab and assessed for 18 endpoints. Zebrafish acquisition and analysis program (ZAAP), a custom program designed to inventory, acquire, and manage zebrafish data, was used to collect developmental endpoints as either present or absent (i.e., binary responses were recorded). If mortality occurred for an embryo (at either 24 or 120 hpf), the non-mortality endpoints were not measured.

Row | SMILES | outcome | AC50
1 | Clc1ccc(C(c2ccc(Cl)cc2)C(Cl)(Cl)Cl)cc1 | inactive | –
2 | COC(=O)c1ccccc1N | inactive | –
3 | O=C1CCCO1 | inactive | –
4 | Nc1ccc(Cc2ccc(N)cc2)cc1 | inactive | –
5 | O=Cc1ccco1 | inactive | –
6 | CC(O)CCO (stereo not given) | inactive | –
7 | CCCCCCCCn1sccc1=O | inactive | –
8 | O=P(OCCCl)(OCCCl)OCCCl | inactive | –
9 | Cc1cccc(N)c1N | inactive | –
10 | O=[N+]([O-])c1ccc(Oc2ccc(Cl)cc2Cl)cc1 | inactive | –
11 | C=CCc1ccc2c(c1)OCO2 | inactive | –
12 | CN(C)C(=O)Nc1ccc(Cl)cc1 | inactive | –
13 | c1ccc2c(c1)-c1cccc3cccc-2c13 | inactive | –
14 | OCCCl | inactive | –
15 | ClCCOCCCl | inactive | –
16 | O=C(Nc1ccccc1)c1ccccc1I | – | 45 µM (active)
17 | [Cl-].[Cl-].[Hg+2] | – | 1.08 µM (active)
18 | CC(C)(OOC(C)(C)c1ccccc1)c1ccccc1 | inactive | –
19 | Oc1ccc2ccc3cccc4ccc1c2c34 | – | 12.4 µM (active)
20 | CCCCCCCCCCCCCN1CC(C)OC(C)C1 (stereo not given) | inactive | –

Row | SMILES | outcome | AC50
21 | CN(C)c1ccc(C(=O)c2ccc(N(C)C)cc2)cc1 | inactive | –
22 | COP(=S)(OC)SCN1C(=O)c2ccccc2C1=O | inactive | –
23 | CCN(CC)CCO | inactive | –
24 | Cc1ccc(N=C=O)cc1N=C=O | inactive | –
25 | Oc1ccccc1Cl | inactive | –
26 | ClC1=C(Cl)[C@]2(Cl)[C@H]3[C@H]([C@@H]4C=C[C@H]3C4)[C@@]1(Cl)C2(Cl)Cl | inactive | –
27 | CN(C)[C@@H]1C(=O)C(C(N)=O)=C(O)[C@@]2(O)C(=O)C3=C(O)c4c(O)cccc4[C@@](C)(O)[C@H]3C[C@@H]12 | inactive | –
28 | N#CC(Br)Br | inactive | –
29 | CC(C)(C)OOC(=O)c1ccccc1 | inactive | –
30 | CC(C)COC(=O)c1ccccc1C(=O)OCC(C)C | inactive | –
31 | Clc1ccccc1Cl | inactive | –
32 | Brc1ccc(Oc2ccccc2)cc1 | inactive | –
33 | CO[C@@H]1[C@H](OC(=O)NC(=O)CCl)CC[C@]2(CO2)[C@H]1[C@@]1(C)O[C@@H]1CC=C(C)C | inactive | –
34 | O=[N+]([O-])C(Br)(CO)CO | inactive | –
35 | COc1cc(C=O)cc2c1[C@H](COC(N)=O)[C@]1(OC(C)=O)ON2C[C@H]2[C@@H]1N2C(C)=O | inactive | –
36 | CCCCCCCCOC(=O)c1ccc(C(=O)OCCCCCCCC)c(C(=O)OCCCCCCCC)c1 | inactive | –
37 | CC(C)(C)OOC(C)(C)CCC(C)(C)OOC(C)(C)C | inactive | –
38 | CCC12COCN1COC2 | inactive | –
39 | C[N+](C)(C)CC1CO1 (stereo not given) | inactive | –
40 | Nc1cc(Cl)cc(C(=O)O)c1Cl | inactive | –
